In PubChem BioAssay AID2551 (National Center for Advancing Translational Sciences (NCATS), 2010) one finds Potency and activity change, negative = inhibition data, which are given here for 52 compounds.

The campaign covered roughly 310,000 compounds. About 17,000 (5.5%) were called active. Where a call stands in place of a potency, no number is given. Inconclusive results (about 11%) are left out. The sample holds actives, similar compounds and a random draw of the others, so the mix is not that of the screen. A number with no mark means an inactive call. Calls come from the whole dose curve; as a rule, active = well fitted inhibition curve with a large enough effect; inconclusive = small, poorly fitted or top-dose-only effect, or effect the other way; inactive = no such curve, though single readings can be large or run the other way.
Potency is the fitted concentration of half-maximal effect.

Chain of Nuclear receptor ROR-gamma (Mus musculus) (P51450 whole entry, looked up, the tested form may be a part): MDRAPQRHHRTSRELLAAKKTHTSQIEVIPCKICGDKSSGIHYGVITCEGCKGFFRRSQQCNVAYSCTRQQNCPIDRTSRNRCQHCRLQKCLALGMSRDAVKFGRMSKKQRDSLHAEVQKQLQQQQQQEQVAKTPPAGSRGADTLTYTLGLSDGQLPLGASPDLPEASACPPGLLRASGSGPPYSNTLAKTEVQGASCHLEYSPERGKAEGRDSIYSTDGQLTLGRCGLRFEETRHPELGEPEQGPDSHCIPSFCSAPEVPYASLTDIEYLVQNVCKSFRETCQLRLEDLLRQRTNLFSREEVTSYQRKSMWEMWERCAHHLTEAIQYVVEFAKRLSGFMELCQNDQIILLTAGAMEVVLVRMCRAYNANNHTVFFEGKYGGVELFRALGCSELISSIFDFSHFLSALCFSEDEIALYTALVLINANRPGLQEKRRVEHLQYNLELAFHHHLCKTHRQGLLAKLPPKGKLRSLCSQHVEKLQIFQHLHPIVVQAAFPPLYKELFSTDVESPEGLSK

The assay addresses Nuclear receptor ROR-gamma (Mus musculus) (UniProt P51450). Put plainly: qHTS for inhibitors of ROR gamma transcriptional activity. Note: nearly all actives have a fitted effect of over 60% in size. The following applies: Drosophila S2 Gal4-RORgamma UAS-luciferase reporter, 20 h; series mostly up to 53.6 µM. An excerpt: NIH Molecular Libraries Probe Production Network [MLPCN] NIH Chemical Genomics Center [NCGC] MLPCN Grant: R03 DA026211-01 Assay Provider: Dan Littman, New York University Assay Overview: The retinoic acid-related orphan receptor (ROR) gamma is a transcription factor that has a central role in the differentiation of Th17 cells, a subset of T helper cells that secrete the inflammatory cytokines IL-17, IL-17F, and IL-22. Th17 cells have been implicated in graft versus host disease, autoimmune disease and asthma. ROR gamma is induced in naive T helper cells in the presence of TGF-beta combined with IL-6, IL-21, or IL-23, and thereafter directs the expression of the Th17 lineage cytokines. To study the mechanism of action of ROR gamma, an insect cell-based assay was screened. This Drosophila Schneider cell line was stably transfected with two vectors: a gene expressing a fusion of the Gal4 DNA binding domain and ROR gamma transactivation domain under the control of the metallothionine promoter and a Photinus luciferase reporter regulated by the Gal4 binding site enhancer, UAS. […] Small molecule inhibitors of ROR gamma activity are detected by a decrease in luciferase reporter activity.
Assay Protocol Summary: For screening, 600 cells in 4 uL/well were dispensed into white solid 1536-well plates (Grenier) using a solenoid-based dispenser. Following transfer of 23 nL compound or DMSO vehicle by a pin tool, the plates were incubated 1 hr at ambient temperature, and 1 uL/well copper sulfate (700 uM final concentration) was added. The plates were centrifuged 15 s at 1000 RPM and incubated 20 hr at ambient temperature. After addition of 1.5 uL Photinus luciferase detection reagent, the plates were incubated 10 min at ambient temperature and then read by an ViewLux (Perkin Elmer) to detect luminescence. Keywords: NIH Roadmap, MLPCN, MLI, MLSMR, qHTS, NCGC, qHTS, nuclear hormone receptor, retinoic acid-related orphan receptor, ROR gamma
(In qHTS, concentration-response curves come from the screen itself.)
In the case of `CC1=C(C(N)=O)C(c2ccc3c(c2)OCO3)n2nc(-c3cccc(C)c3)nc2N1` (configuration not stated), the Potency is 5.62 µM (active).

For `O=S(=O)(c1ccc(Cl)s1)N1CCC2(CC1)OCCO2`, the Potency result was “inactive”.

On to `Cn1c(NC(=O)c2ccccc2)nc2ccccc21`, for which the Potency was 1 µM (active).

For the compound `CCOC(=O)C1=C(C)Nc2nc3ccccc3n2C1c1cccs1` (configuration not stated), the Potency is 5.62 µM (active).

On to `CCNS(=O)(=O)c1ccc(CCC(=O)N2CCN(c3ccc(OC)cc3)CC2)cc1`, for which the Potency entry was “inactive”.

On to `COc1cccc(NC(=O)COc2cc(C)cc3oc(=O)cc(C)c23)c1`, for which the Potency entry is “inactive”.

Take `CCOc1ccc(S(=O)(=O)Nc2nc3cc(OC)ccc3s2)cc1`: the Potency result was “inactive”.

Turning to `COc1ccc(N)c(OC)c1`, the Potency result was “inactive”.

Take `CCOc1ccc(-c2n[nH]c(=S)n2/N=C/c2cc3c(cc2[N+](=O)[O-])OCO3)cc1`: the activity change, negative = inhibition was -47.7% [at 10 µM].

With `[2H]C(CCOS(N)(=O)=O)c1ccccc1` (configuration not stated), the Potency entry is “inactive”.

On to `COc1ccc(CN(C)C(=O)Cc2ccsc2)c(OC)c1OC`, for which the Potency entry is “inactive”.

In the case of `Cc1cccc(NC(=S)NCCc2ccc(F)cc2)c1C`, the Potency was 2 µM (active).

On to `COc1ccccc1NC(=O)CSc1nc2sc3c(c2c(=O)n1-c1ccccc1)CCN(C)C3`, for which the Potency result was “inactive”.

Consider `O=S(=O)(Cc1nnnn1-c1ccccc1)c1ccccc1`, for which the Potency result was “inactive”.

As for `Cc1ccc(CS(=O)(=O)CCC(=O)NCc2ccc(F)cc2)cc1`, the Potency result was “inactive”.

As for `O=C(NNc1ccccn1)c1ccc(Cl)nc1`, the Potency is 12.6 µM (active).

With `C#CCOc1ccccc1/C=C1/C(=O)ON=C1C`, the Potency result was “inactive”.

Regarding `CCOC(=O)c1cn[nH]c1NC(=S)Nc1ccccc1`, the Potency result was “inactive”.

For `C[n+]1cc(-c2ccccc2)oc1-c1ccccc1`, the Potency result is “inactive”.

For `O=C(COC(=O)c1ccc(F)cc1)NCCCc1ccccc1`, the Potency entry was “inactive”.

In the case of `Cc1ccnc(NC(=O)c2ccco2)n1`, the Potency entry is “inactive”.

As for `COCc1nnc(NC(=O)c2ccc3c(c2)OCO3)s1`, the Potency result is “inactive”.

Take `COc1ccc(CCNC(=O)CCNS(=O)(=O)c2cc(Br)cnc2N)cc1OC`: the Potency result is “inactive”.

As to `COC(=O)C1=C(O)/C(=C/c2ccc(OCC(=O)Nc3ccccc3)cc2)N=C1C`, the Potency result was “inactive”.

With `c1ccc2[nH]c(-c3nc4ccccc4[nH]3)nc2c1`, the Potency was 10 µM (active).

Regarding `COc1ccc(-c2nc(CS(=O)CC(=O)NCc3cccnc3)c(C)o2)cc1OC` (configuration not stated), the Potency is 11.2 µM (active).

On to `O=C1COc2ccc(S(=O)(=O)NCCc3ccc(Cl)cc3)cc2N1`, for which the Potency entry was “inactive”.

On to `CC(C)/C=N/NC(=O)c1cc(Br)ccc1O`, for which the Potency is 10 µM (active).

Take `C=CCn1c(-c2ccc3[nH]c(C)c(C)c3c2)n[nH]c1=S`: the Potency is 5.62 µM (active).

In the case of `COc1ccc2c(CC(=O)N3CCc4cc(OC)c(OC)cc4C3)coc2c1`, the Potency entry was “inactive”.

For `CCOC(=O)N1CCC(N2Cc3cccc(C(=O)Nc4ccc(S(=O)(=O)N(CC)CC)cc4)c3C2=O)CC1`, the Potency result was “inactive”.

As for `Cc1ccc(CNC(=O)C2(C(F)(F)F)C/C(=C\Cc3ccccc3)CCCO2)o1` (configuration not stated), the Potency result was “inactive”.

On to `O=C(Nc1ccc([N+](=O)[O-])cc1)OCCc1ccccn1`, for which the Potency result is “inactive”.

On to `CCCc1cc(-c2n[nH]c(=S)n2Cc2ccccc2)cs1`, for which the Potency is 4.47 µM (active).

As for `CCOc1ccc(NC(=O)C2CCN(C(=O)N3CCOc4ccccc43)CC2)cc1`, the Potency result was “inactive”.

As for `CCC(=O)NC(=S)Nc1ccc(NC(=O)c2ccco2)c(Cl)c1`, the Potency was 2.51 µM (active).

As to `Cc1ccsc1C(=O)N[C@@H](C)c1nnc2ccccn12`, the Potency result was “inactive”.

Turning to `O=S(=O)(NCc1ccc(Cl)cc1Cl)c1cccs1`, the Potency result is “inactive”.

In the case of `COc1ccc(N=Nc2ccc(O)c(P(=O)(c3ccccc3)c3ccccc3)c2)cc1`, the Potency result is “inactive”.

For the compound `CCOc1ccc(N(CC(=O)Nc2cccc(OC)c2)S(C)(=O)=O)cc1`, the Potency entry is “inactive”.

`O=S(=O)(NCc1ccccn1)c1ccc(F)cc1`: the Potency result is “inactive”.

Consider `COc1cccc(C(=O)Nc2nnc(S(=O)(=O)N3CCOCC3)s2)c1`, for which the Potency result is “inactive”.

As for `O=C(NCc1ccccn1)[C@]1(C(F)(F)F)C[C@H](CCc2ccccc2)CCCO1`, the Potency entry is “inactive”.

Take `Cc1ccc2cc3cc(C(=O)N4CCCCCC4)oc3nc2c1`: the Potency was 10 µM (active).

Turning to `CCCCn1c(CCCNC(=O)CC)nc2ccccc21`, the Potency entry was “inactive”.

Regarding `O=C(CCl)NNc1cccc(Cl)n1`, the Potency result is “inactive”.

Turning to `CCCn1c(C(O)c2cc(OC)ccc2OC)nc2ccccc21` (configuration not stated), the Potency was 17.8 µM (active).

Regarding `COc1ccc(CCNC(=O)CSCc2ccc(Br)cc2)cc1OC`, the Potency entry is “inactive”.

For the compound `COc1cccc(CNC(=O)CCCC(=O)Nc2cccc([N+](=O)[O-])c2)c1`, the Potency entry was “inactive”.

With `O=C(N=C1SC2CS(=O)(=O)CC2N1c1cc(Cl)ccc1Cl)C1CC1` (configuration not stated), the Potency result is “inactive”.

On to `Cc1ccc(OC(=O)c2cncc(Br)c2)c(C)c1`, for which the activity change, negative = inhibition was -23% [at 1.91 µM].

Consider `O=C(N/N=C/c1c[nH]c2ccccc12)c1cc2ccccc2o1`, for which the Potency entry is “inactive”.
